The panel holds about 83,000 compounds, 20% with a hit somewhere; the sample as a whole holds those more often.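 Negative percent growth values reflect cell death: -40 means 40% of the cells present at the start died, and -100 means all died.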 A number with no mark means an inactive call. Activity calls are given as the source filed them. The calls were made as follows: active = growth percent below 10; inactive = the rest.
These compounds were tested on DU-145 prostate (assay: NCI-60 one-dose screen, 48 h (100 = growth as untreated, 0 = no growth, -100 = all killed)). Conditions: 10 µM unless noted.

Point of comparison: `Cc1ccc(N2CCN(C3=C(Cl)C(=O)c4ncccc4C3=O)CC2)cc1`, growth 51.7%. Against it:
- CC1=C(C)C(=O)C(Nc2ccc(C)cc2)=C(Br)C1=O — higher, 106%
- COc1ccc2[nH]cc(-c3nc(N)nnc3-c3cn(C)c4ccc(Br)cc34)c2c1 — lower, 48.8%
- O=C(/C=C/c1ccccc1Cl)Nc1ncc(Cc2cc(Cl)ccc2Cl)s1 — lower, 30.7%
- Fc1ccc(-c2cn3c(-c4c[nH]c5ccc(Br)cc45)csc3n2)cc1 — higher, 67.4%
- C#Cc1nc(/C=C/CCCCCCC(=O)NO)cs1 — lower, 23.8%
- C#C[C@]1(O)CC[C@H]2[C@@H]3CC=C4c5sc(Nc6ncccc6C)nc5CC[C@]4(C)[C@H]3CC[C@@]21C — lower, 36.8%
- CC(C)=CCC[C@](C)(O)[C@H]1CC[C@]2(C)[C@@H]1CC[C@@H]1[C@@]3(C)CC[C@H](N)C(C)(C)[C@@H]3CC[C@]12C — higher, 72.2%
- N#Cc1c(-c2cccs2)cc(-c2cnccn2)nc1SCC(=O)N/N=C/c1ccncc1 — higher, 112%
- CCOC(=O)c1cccc(NC2=C(Cl)C(=O)C(C)=C(C)C2=O)c1 — higher, 104%
- c1ccc(-c2cn3c(-c4c[nH]c5ccccc45)csc3n2)cc1 — higher, 94%
- Cc1cc(Br)ccc1-n1cc(C#N)c(N)c1C(=O)c1ccc(Br)cc1 — higher, 119%

For `CN(C)S(=O)(=O)c1ccc(-c2nc(C(Cl)Cl)nc3cc(-c4ccc(F)cc4)nn23)cc1`, the growth was 5.97% (active).
For `Cc1cc2nc3c4cc(C#N)ccc4n(CCN(C)C)c3nc2cc1C`, the growth was 5.75% (active).

— PubChem BioAssay (NCI)
